# Inconclusive results are not listed. Where a call stands in place of a potency, no number is given. Calls of active or inactive are those of the source. Calls come from the whole dose curve; as a rule, active = well fitted curve in the direction sought with a large enough effect; inconclusive = small, poorly fitted or top-dose-only effect, or another doubt; inactive = no such curve, though single readings can be large; an effect the other way counts as inactive or inconclusive.
# How the values were obtained:
# [1] = qHTS for Inhibitors of Plasmodium falciparum (DD2) proliferation (AID 504314);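 note: parasite DNA measured by SYBR Green fluorescence after red cell lysis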; conditions: P. falciparum Dd2 in erythrocytes, SYBR Green growth, 72 h; series mostly up to 1.12 µM
# In short: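 P. falciparum Dd2 is grown in erythrocytes with test compound for 72 h at 37C under 5% CO2. Growth is scored by SYBR Green I fluorescence after detergent lysis, relative to artemisinin (0.29 uM) and DMSO controls.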
# [2] = qHTS for Inhibitors of Plasmodium falciparum (GB4) proliferation (AID 504315); note: nearly all actives have a fitted effect of over 50% in size; note: potency is the fitted concentration of half-maximal effect; conditions: P. falciparum GB4 in erythrocytes, SYBR Green DNA, 72 h; series mostly up to 6.7 µM
# In short: (§1)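 Parasite growth measured as SYBR Green DNA fluorescence (ex 485, em 535 nm) after overnight lysis following 72 h culture at 37 °C, 0.3% parasitemia, 2.5% hematocrit. Values normalized against DMSO and 0.29 uM artemisinin controls, with plate-stack correction.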
# [3] = qHTS for Inhibitors of Plasmodium falciparum (CP250) proliferation (AID 504320); conditions: P. falciparum CP250 in erythrocytes, SYBR Green DNA, 72 h; series mostly up to 6.7 µM
# In short: as §1
# [4] = qHTS for Inhibitors of Plasmodium falciparum (HB3) proliferation (AID 504318); note: nearly all actives have a fitted effect of over 60% in size; note: potency is the fitted concentration of half-maximal effect; conditions: P. falciparum HB3 in erythrocytes, SYBR Green DNA, 72 h; series mostly up to 7.21 µM
# In short: as §1
# [5] = qHTS for Inhibitors of Plasmodium falciparum (7G8) proliferation (AID 504316); note: nearly all actives have a fitted effect of over 65% in size; note: potency is the fitted concentration of half-maximal effect; conditions: P. falciparum 7G8 in erythrocytes, SYBR Green DNA, 72 h; series mostly up to 6.7 µM
# In short: as §1
SMILES,Potency [1],Potency [2],Potency [3],Potency [4],Potency [5]
CC1(OC(=O)CCc2ccccc2)C(=O)C=C2C=C(c3ccc(C#N)cc3)N(C3CCCC3)C=C2C1=O (configuration not stated),inactive,inactive,inactive,,
COC(=O)[C@@H](NC(=O)N1CCc2nc(-c3ccccc3)c3c(c2C1)CO[C@@H](C)C3)C(C)C,inactive,inactive,,inactive,
C=CCN1c2ccccc2[C@]23C[C@@H](C(=O)OC)N(S(=O)(=O)c4cccs4)C2=NC(C(=O)OC)=C(C(=O)OC)[C@H]13,inactive,inactive,inactive,,
C=CCN1c2ccccc2[C@]23C[C@@H](C(=O)OC)N(C(=O)c4cc(C)oc4C)C2=NC(C(=O)OC)=C(C(=O)OC)[C@H]13,inactive,inactive,inactive,,
COC(=O)CCC(=O)OC1(C)C(=O)C2=CN(Cc3ccco3)C(c3ccc(OC)cc3)=CC2=C(Br)C1=O (configuration not stated),inactive,inactive,inactive,,
C=CCN1c2ccccc2[C@]23C[C@@H](C(=O)OC)N(S(=O)(=O)c4ccc5c(c4)OCCN5C)C2=NC(C(=O)OC)=C(C(=O)OC)[C@H]13,inactive,,,,1.69 µM (active)
COC(=O)CCC(=O)OC1(C)C(=O)C=C2C=C(C3CC3)N(c3ccccc3)C=C2C1=O (configuration not stated),inactive,inactive,,inactive,
COC(=O)CCC(=O)OC1(C)C(=O)C=C2C=C(C3CC3)N(C3CC3)C=C2C1=O (configuration not stated),inactive,inactive,,inactive,
COc1ccc2c(c1)O[C@@H](c1cccc(C(F)(F)F)c1)[C@H](OC(=O)N[C@H]1CCCc3ccccc31)C2=O,inactive,inactive,inactive,inactive,
CC#CCN1c2ccccc2[C@]23C[C@@H](C(=O)OC)N(C(=O)OCC)C2=NC(C(=O)OC)=C(C(=O)OC)[C@H]13,inactive,inactive,inactive,,
COC(=O)CCCC1=CC2=C(c3ccccc3)C(=O)C(C)(OC(=O)C3CCCC3)C(=O)C2=CN1CCCOC(C)C (configuration not stated),inactive,inactive,inactive,,
C=CCN1C=C2C(=O)C(C)(OC(=O)CCc3ccccc3)C(=O)C=C2C=C1c1ccc(C#N)cc1 (configuration not stated),inactive,inactive,inactive,,
C[C@@H]1C[C@](C)(C(=O)c2ccc3ccccc3c2)C=C1c1ccc2ccccc2c1,inactive,inactive,inactive,inactive,
C=C(C(C)=O)C(O)c1ccc2ccccc2c1 (configuration not stated),inactive,inactive,inactive,inactive,
COC(=O)C1=C(C(=O)OC)[C@@H]2N(C)c3ccccc3[C@@]23C[C@@H](C(=O)OC)N(S(=O)(=O)c2ccc4c(c2)OCCN4C)C3=N1,inactive,2.39 µM (active),inactive,,
C=CCN1c2ccccc2[C@]23C[C@@H](C(=O)OC)N(S(=O)(=O)CCCC)C2=NC(C(=O)OC)=C(C(=O)OC)[C@H]13,inactive,inactive,inactive,,
C=CCNC(=O)N1CCc2nc(COc3ccccc3)c3c(c2C1)CO[C@@H](C)C3,inactive,inactive,inactive,inactive,
CC#CCN1c2ccccc2[C@]23C[C@@H](C(=O)OC)N(C(=O)c4ccc(Br)cc4)C2=NC(C(=O)OC)=C(C(=O)OC)[C@H]13,inactive,inactive,inactive,,
CC(C)CON=C1C[C@@H](O)[C@@H](O)[C@@H]2[C@H]3C(=O)N(C4CCCCC4)C(=O)[C@@H]3CC[C@H]12,inactive,inactive,inactive,inactive,
C=CCN1c2ccccc2[C@]23C[C@@H](C(=O)OC)N(S(=O)(=O)c4c(C)noc4C)C2=NC(C(=O)OC)=C(C(=O)OC)[C@H]13,inactive,inactive,inactive,inactive,

SMILES,Potency [1],Potency [2],Potency [3],Potency [4],Potency [5]
CCCCc1nc2c(c3c1C[C@H](C)OC3)CN(C(=O)Cc1cccc(OC)c1)CC2,inactive,inactive,inactive,inactive,
COC(=O)C1=C(C(=O)OC)[C@@H]2N(C)c3ccccc3[C@@]23C[C@@H](C(=O)OC)N(S(=O)(=O)c2ccc(OC)cc2)C3=N1,inactive,inactive,inactive,,
C/C=C/C1=Cc2ccccc2C(CC(=O)OC)N1C(=O)OC (configuration not stated),inactive,inactive,inactive,,
O=C(C=Cc1ccc2c(c1)OCO2)c1ccccc1,inactive,inactive,inactive,,
COc1cccc([C@@H]2Oc3ccc(Br)cc3C(=O)[C@@H]2OC(=O)Nc2ccc(OC(F)F)cc2)c1,inactive,inactive,inactive,,
CCCCS(=O)(=O)N1C2=NC(C(=O)OC)=C(C(=O)OC)[C@@H]3N(C)c4ccc(OC)cc4[C@]23C[C@H]1C(=O)OC,inactive,inactive,inactive,,
CC#CCN1c2ccccc2[C@]23C[C@@H](C(=O)OC)N(C(=O)c4cccs4)C2=NC(C(=O)OC)=C(C(=O)OC)[C@H]13,inactive,,inactive,,inactive
CC#CCN1c2ccccc2[C@]23C[C@@H](C(=O)OC)N(C(=O)c4cc(C)oc4C)C2=NC(C(=O)OC)=C(C(=O)OC)[C@H]13,inactive,,,,1.51 µM (active)
CCN1C(=O)N(C)[C@@H](c2ccccc2)C(C(C)=O)=C1C,inactive,,inactive,inactive,inactive
CCOC(=O)CN1C(=O)N[C@@H](c2cccc(C(F)(F)F)c2)[C@@H](C(=O)OC)[C@H]1C,inactive,,inactive,inactive,inactive
COC(=O)[C@@H](NC(=O)N1CCc2nc(COc3ccccc3)c3c(c2C1)CO[C@@H](C)C3)C(C)C,inactive,,inactive,,1.69 µM (active)
CC1(OC(=O)CCc2ccccc2)C(=O)C=C2C=C(c3ccc(C#N)cc3)N(c3ccccc3)C=C2C1=O (configuration not stated),inactive,,inactive,inactive,inactive
COC(=O)CCC(=O)OC1(C)C(=O)C2=CN(C3CCCC3)C(c3ccc(OC)cc3)=CC2=C(Br)C1=O (configuration not stated),inactive,,inactive,,inactive
CCOC(=O)CCCNC(=O)N1CCc2nc(COc3ccccc3)c3c(c2C1)CO[C@@H](C)C3,inactive,,inactive,,1.51 µM (active)
CC1(OC(=O)C2CCCC2)C(=O)C=C2C=C(c3ccsc3)N(c3ccccc3)C=C2C1=O (configuration not stated),inactive,,inactive,,inactive
C#CCCOC(=O)N1C2=NC(C(=O)OC)=C(C(=O)OC)[C@@H]3N(CC#CC)c4ccccc4[C@]23C[C@H]1C(=O)OC,inactive,,inactive,inactive,
CC(C)CN1C=C2C(=O)C(C)(OC(=O)CCc3ccccc3)C(=O)C=C2C=C1c1ccc(C#N)cc1 (configuration not stated),inactive,,inactive,inactive,inactive
COC(=O)C(C(=O)OC)C1c2ccccc2C=C(C)N1C(=O)OC (configuration not stated),inactive,,inactive,inactive,inactive
CCCCc1nc2c(c3c1C[C@H](C)OC3)CN(S(=O)(=O)c1c(C)noc1C)CC2,inactive,,inactive,inactive,inactive
CCCCC1=CC2=CC(=O)C(C)(OC(=O)CC)C(=O)C2=CN1CCOC (configuration not stated),inactive,,inactive,inactive,inactive

SMILES,Potency [1],Potency [2],Potency [3],Potency [4],Potency [5]
COC(=O)C1=C(C)N(Cc2ccco2)C(=O)N[C@@H]1c1ccc(Br)cc1,inactive,,inactive,inactive,inactive
COC(=O)[C@@H]1[C@@H](C)N(Cc2ccccc2)C(=O)N[C@H]1c1cccc(C(F)(F)F)c1,inactive,,inactive,inactive,inactive
COC(=O)N1C(/C=C/C=C/c2ccc(OC)cc2)=Cc2ccccc2C1CC(C)=O (configuration not stated),inactive,,inactive,,1.51 µM (active)
COC(=O)CCC(=O)OC1(C)C(=O)C=C2C=C(C3CC3)N(CCc3ccccn3)C=C2C1=O (configuration not stated),inactive,,,inactive,
COC(=O)c1ccccc1S(=O)(=O)N1CCc2nc(-c3ccccc3)c3c(c2C1)CO[C@@H](C)C3,inactive,,inactive,,inactive
CCCCC1=CC2=CC(=O)C(C)(OC(=O)CC)C(=O)C2=CN1Cc1ccc2c(c1)OCO2 (configuration not stated),inactive,,inactive,inactive,inactive
CCCCc1nc2c(c3c1C[C@H](C)OC3)CN(C(=O)Nc1cccc(C#N)c1)CC2,inactive,,,inactive,inactive
CCOC(=O)CN1C(=O)N[C@@H](CCc2ccccc2)[C@H](C(C)=O)[C@H]1C,inactive,,inactive,inactive,inactive
COc1ccc(-c2nc3c(c4c2C[C@H](c2ccccc2)OC4)CN(S(=O)(=O)c2c(C)noc2C)CC3)c(C)c1,inactive,,,,1.69 µM (active)
CCN1C(=O)N(S(=O)(=O)c2ccc(C)cc2)[C@@H](c2ccccc2)C(C(=O)OC)=C1C,inactive,,inactive,inactive,inactive
CCCCC1=CC2=CC(=O)C(C)(OC(=O)CC)C(=O)C2=CN1CCc1ccccn1 (configuration not stated),inactive,,inactive,,inactive
COC(=O)C1=C(C(=O)OC)[C@@H]2Nc3ccccc3[C@@]23C[C@@H](C(=O)OC)N(C(=O)c2cc(C)oc2C)C3=N1,inactive,,inactive,1.69 µM (active),1.69 µM (active)
COC(=O)N1C(/C=C/c2ccc3c(c2)OCO3)=Cc2ccccc2C1CC(C)=O (configuration not stated),inactive,,inactive,,2.69 µM (active)
COC(=O)C1=C(C(=O)OC)[C@@H]2N(C)c3ccc(OC)cc3[C@@]23C[C@@H](C(=O)OC)N(S(=O)(=O)c2ccc(C#N)cc2)C3=N1,inactive,,inactive,,1.69 µM (active)
COC(=O)C1=C(C(=O)OC)[C@@H]2Nc3ccccc3[C@@]23C[C@@H](C(=O)OC)N(S(=O)(=O)c2c(C)noc2C)C3=N1,inactive,,inactive,,inactive
COC(=O)C1=C(C(=O)OC)[C@@H]2Nc3ccccc3[C@@]23C[C@@H](C(=O)OC)N=C3N1,inactive,,inactive,inactive,inactive
COC(=O)N1C(C)=Cc2ccccc2C1C/C(C)=C/C(C)=O (configuration not stated),inactive,,inactive,inactive,inactive
CCC(=O)N1C2=C(c3ccccc3[C@@H]1CC(=O)Nc1ccc3ccccc3c1)[C@@H]1C(=O)N(c3ccccc3)C(=O)[C@@H]1[C@H](C)C2,inactive,,inactive,,1.9 µM (active)
